Test results: PubChem BioAssay (Tox21)
Results filed as inconclusive are left out. Activity calls are given as the source filed them. Unless noted, calls come from the whole dose curve; as a rule, active = well fitted curve in the direction sought with a large enough effect in the repeat runs; inconclusive = weak or mixed curves; inactive = no such curve, though single readings can be large; an effect the other way counts as inactive or inconclusive.

What was measured:
[1] = qHTS assay for small molecules that induce genotoxicity in human embryonic kidney cells expressing luciferase-tagged ATAD5 (AID 651632); note: nearly all actives have a fitted effect of over 15% in size
Procedure, shortened: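 A rise in luciferase signal from ATAD5-tagged HEK293T cells marks genetic stress. Cells were exposed to compounds for 16 hr at 37C, 5% CO2, then luciferase was quantified after a 30 min room-temperature incubation with Amplite.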

[2] = qHTS assay for small molecule agonists of the p53 signaling pathway - cell viability (AID 651633; calls by dose curve; note: nearly all actives have a fitted effect of over 30% in size; note: potency is the fitted concentration of half-maximal effect)
Procedure, shortened: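 p53RE-bla cells were treated with compound for 16 hours at 37 C. Cytotoxicity was then measured as CellTiter-Glo luminescence after 30 min at room temperature.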

[3] = qHTS assay for small molecules that induce genotoxicity in human embryonic kidney cells expressing luciferase-tagged ATAD5 - cell viability (AID 651634; calls by dose curve; note: nearly all actives have a fitted effect of over 25% in size; note: potency is the fitted concentration of half-maximal effect)
Procedure, shortened: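 Cytotoxicity counter-readout: after 15.5 hr compound treatment at 37C, live-cell protease activity in ATAD5-luciferase HEK293T cells measured by CellTiter-Fluor fluorescence, 30 min development at 37C.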

[4] = qHTS assay for small molecule disruptors of the mitochondrial membrane potential - cell viability (AID 720634; calls by dose curve;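 note: human HepG2 liver cancer cells; nearly all actives have a fitted effect of over 20% in size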)
Procedure, shortened: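 Cytotoxicity was quantified from ATP content by CellTiter-Glo luminescence in the same wells as the MMP dye read-out. HepG2 (2,000 cells/well) were plated overnight and exposed to compounds for 1 hr at 37 C.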

[5] = qHTS assay for small molecule disruptors of the mitochondrial membrane potential (AID 720635); note: potency is the fitted concentration of half-maximal effect
Procedure, shortened: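 HepG2 cells exposed to compound 1 hr at 37C, then Mito-MPS dye 30 min. Ratio read of aggregate (540/590 nm) versus monomer (490/535 nm) fluorescence.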

[6] = qHTS assay to test for compound auto fluorescence at 590 nm (red) in HepG2 cells (AID 720674)
Procedure, shortened: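 Fluorescence at 590 nm emission following 540 nm excitation was recorded from HepG2 wells one hour after compound transfer, with DMSO-only wells as vehicle and Rose Bengal sodium equivalency as the scale.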

[7] = qHTS assay to test for compound auto fluorescence at 535 nm (green) in HepG2 cells (AID 720675)
[8] = qHTS assay to test for compound auto fluorescence at 460 nm (blue) in HEK293 cells (AID 720678)
Procedure, shortened: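 Intrinsic compound fluorescence is recorded in live HEK293 cultures after overnight incubation at 37C, 5% CO2, using excitation 405 nm and emission 460 nm. Values are referenced to triamterene.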

[9] = qHTS assay to test for compound auto fluorescence at 590 nm (red) in HEK293 cells (AID 720679)
Procedure, shortened: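 Red autofluorescence, HEK293 cells: 2,000 cells/well; attach 4-5 hr 37C; add 23 nL cpd or DMSO; incubate o/n 37C 5% CO2; read Ex540/Em590; Rose Bengal sodium reference.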

[10] = qHTS assay to test for compound auto fluorescence at 535 nm (green) in HEK293 cells (AID 720680)
[11] = qHTS assay to test for compound auto fluorescence at 460 nm (blue) in HEK293 cell free culture (AID 720681)
Procedure, shortened: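 Compounds were added to cell-free DMEM with 10% FBS and fluorescence read directly. The blue channel used 405 nm excitation and 460 nm emission, with triamterene as the reference fluorophore.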

[12] = qHTS assay to test for compound auto fluorescence at 535 nm (green) in HEK293 cell free culture (AID 720682)
Procedure, shortened: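 Steps: dispense DMEM/10% FBS into empty wells; pin in compound or DMSO; measure fluorescence at 485/535 nm. Values are fluorescein equivalents.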

[13] = qHTS assay to test for compound auto fluorescence at 590 nm (red) in HEK293 cell free culture (AID 720683)
Procedure, shortened: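 Cell-free wells of DMEM with 10% FBS received compound, and intrinsic fluorescence was read at excitation/emission 540/590 nm. Values expressed as equivalence to Rose Bengal sodium.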

[14] = qHTS assay to test for compound auto fluorescence at 590 nm (red) in HepG2 cell free culture (AID 720684)
Procedure, shortened: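 Rose Bengal sodium served as the reference for red signal. Test compounds were dispensed into serum-containing MEM (10% FBS) without cells, and plates were read at 540/590 nm.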

[15] = qHTS assay to test for compound auto fluorescence at 460 nm (blue) in HepG2 cell free culture (AID 720685)
Procedure, shortened: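 Cell-free plates of MEM plus 10% FBS received 23 nL compound or DMSO vehicle; blue-channel (405/460 nm) intensity scored against triamterene as reference fluorophore.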

[16] = qHTS assay to test for compound auto fluorescence at 535 nm (green) in HepG2 cell free culture (AID 720686)
[17] = qHTS assay to test for compound auto fluorescence at 460 nm (blue) in HepG2 cells (AID 720687)
Procedure, shortened: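 HepG2 cells in MEM with 10% FBS, attached overnight at 37 C, were exposed to compound or DMSO for 1 hr at 37 C, 5% CO2. Blue fluorescence was read at 405/460 nm, with triamterene as reference fluorophore.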

[18] = biological target: Glucocorticoid receptor (Homo sapiens) (UniProt P04150); test: qHTS assay to identify small molecule agonists of the glucocorticoid receptor (GR) signaling pathway (AID 720691; active = well fitted activation curve with a large enough effect in the signal ratio in the repeat runs, not every such curve was filed as active; the % refers to the signal ratio; note: potency is the fitted concentration of half-maximal effect); details: GR-bla HeLa, beta-lactamase reporter ratio, 18 h; activation: at 62.4 µM (top of the series)
Procedure, shortened: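 Agonist-mode qHTS in HeLa cells stably expressing a glucocorticoid-response-element beta-lactamase reporter. Fluorescence intensity read with FRET substrate (2 h, room temperature) after 18 h compound treatment at 37 C.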

[19] = biological target: Glucocorticoid receptor (Homo sapiens) (UniProt P04150); test: qHTS assay to identify small molecule antagonists of the glucocorticoid receptor (GR) signaling pathway (AID 720692; active = well fitted inhibition curve with a large enough effect in the signal ratio in the repeat runs, not every such curve was filed as active; the % refers to the signal ratio)
Procedure, shortened: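 Inhibition of dexamethasone-driven (5 nM final) beta-lactamase expression was measured in GRE-reporter HeLa cells over 18 h at 37C. Fluorescence was read after 2 h with the B/G FRET substrate at room temperature.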

Measured: Potency

Chain of Glucocorticoid receptor (Homo sapiens) (P04150 whole entry, looked up): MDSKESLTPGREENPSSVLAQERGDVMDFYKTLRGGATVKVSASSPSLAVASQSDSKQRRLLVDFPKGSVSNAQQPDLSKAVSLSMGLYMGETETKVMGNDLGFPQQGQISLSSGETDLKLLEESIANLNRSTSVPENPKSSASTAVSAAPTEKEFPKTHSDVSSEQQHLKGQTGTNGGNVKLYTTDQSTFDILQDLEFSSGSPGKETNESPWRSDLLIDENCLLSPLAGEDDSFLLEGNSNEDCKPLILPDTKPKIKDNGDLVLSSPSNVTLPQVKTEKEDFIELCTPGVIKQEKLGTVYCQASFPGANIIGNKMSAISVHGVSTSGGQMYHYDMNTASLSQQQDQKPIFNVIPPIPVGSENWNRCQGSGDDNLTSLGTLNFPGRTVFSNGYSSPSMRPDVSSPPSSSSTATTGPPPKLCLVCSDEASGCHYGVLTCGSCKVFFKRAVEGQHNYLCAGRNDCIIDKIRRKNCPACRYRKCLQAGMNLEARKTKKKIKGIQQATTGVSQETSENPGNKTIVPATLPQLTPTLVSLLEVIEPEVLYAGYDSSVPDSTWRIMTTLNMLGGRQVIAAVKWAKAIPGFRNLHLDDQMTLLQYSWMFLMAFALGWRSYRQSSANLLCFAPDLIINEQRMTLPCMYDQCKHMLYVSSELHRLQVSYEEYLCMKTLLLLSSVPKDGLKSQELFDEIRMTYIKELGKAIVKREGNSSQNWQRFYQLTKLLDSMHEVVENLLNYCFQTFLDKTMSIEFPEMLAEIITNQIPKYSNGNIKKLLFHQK

C[C@H]1C[C@H]2[C@@H]3CCC4=CC(=O)C=C[C@]4(C)[C@@]3(F)[C@@H](O)C[C@]2(C)[C@@]1(O)C(=O)CCl
inactive: [1] | [2] | [3] | [4] | [6] | [7] | [8] | [9] | [10] | [11] | [12] | [13] | [14] | [15] | [16] | [17]
active: [5] 11.9 µM | [18] 0.0017 µM

O=C(O)CO.[NH2-].[NH2-].[Pt+2]
inactive: [1] | [2] | [3] | [4] | [5] | [6] | [7] | [8] | [9] | [10] | [11] | [12] | [13] | [14] | [16] | [17]

CO[C@H]1O[C@@H]2O[C@@]3(C)CC[C@H]4[C@H](C)CC[C@@H]([C@H]1C)[C@@]24OO3
inactive: [1] | [2] | [3] | [4] | [5] | [6] | [7] | [8] | [9] | [10] | [11] | [12] | [13] | [14] | [15] | [16] | [17] | [19]

CCN(CC)CCOC(=O)c1ccc(N)cc1Cl
inactive: [1] | [2] | [3] | [4] | [5] | [6] | [7] | [8] | [9] | [10] | [11] | [12] | [13] | [15] | [16] | [17] | [18] | [19]

CC1(C)N=C(N)N=C(N)N1c1ccc(Cl)cc1
inactive: [1] | [3] | [4] | [5] | [6] | [7] | [8] | [9] | [10] | [11] | [12] | [13] | [14] | [15] | [16] | [17] | [18] | [19]
active: [2] 5.96 µM

O=C(CCCCCCCCCCCCC1CCCC1)Nc1ccc(S(=O)(=O)c2ccc(NC(=O)CCCCCCCCCCCCC3CCCC3)cc2)cc1
inactive: [1] | [2] | [3] | [4] | [5] | [6] | [7] | [8] | [9] | [10] | [11] | [12] | [13] | [14] | [15] | [16] | [17] | [18] | [19]

CN1CC(O)c2cc(N=NC(N)=O)c(O)cc21 (stereo unspecified)
inactive: [1] | [2] | [3] | [4] | [5] | [6] | [7] | [8] | [9] | [10] | [11] | [12] | [13] | [14] | [15] | [16] | [17] | [18] | [19]

CC(=O)O[C@H]1C(=O)[C@@]2(C)[C@H]([C@H](OC(=O)c3ccccc3)[C@]3(O)C[C@H](OC(=O)[C@H](O)[C@@H](NC(=O)c4ccccc4)c4ccccc4)C(C)=C1C3(C)C)[C@]1(OC(C)=O)CO[C@@H]1C[C@@H]2O
active: [3] 0.0188 µM | [5] 0.944 µM
inactive: [1] | [2] | [4] | [6] | [7] | [8] | [9] | [10] | [11] | [12] | [13] | [14] | [15] | [16] | [17] | [18] | [19]

CCCCC(O)c1ccccc1 (stereo unspecified)
active: [2] 26.6 µM
inactive: [1] | [3] | [4] | [5] | [6] | [7] | [8] | [9] | [10] | [11] | [12] | [13] | [14] | [15] | [16] | [17] | [18] | [19]

Cn1c(=O)c2c(ncn2CCOC(=O)C(C)(C)Oc2ccc(Cl)cc2)n(C)c1=O
inactive: [1] | [2] | [3] | [4] | [5] | [6] | [7] | [8] | [9] | [10] | [11] | [12] | [13] | [15] | [16] | [17] | [18] | [19]

C=C[C@]1(C)C[C@@H](OC(=O)CSCCN(CC)CC)[C@]2(C)[C@H](C)CC[C@]3(CCC(=O)[C@H]32)[C@@H](C)[C@@H]1O
inactive: [1] | [2] | [3] | [4] | [5] | [6] | [7] | [8] | [9] | [10] | [11] | [12] | [13] | [14] | [15] | [16] | [17] | [19]
